# Reference: PubChem BioAssay
# Active and inactive are the calls of the source.
# Tests used:
# [1] = test system: Plasmodium falciparum Sir2 (PF13_0152, Sir2A); assay: pfSir2 binders on small-molecule microarrays, primary screen, biochemical, small-molecule microarray, 635 nm fluorescence (AID 1098); details: small-molecule microarray binding, fluorescence 635 nm; higher = more signal;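 also: score merges spot fluorescence intensity with its signal-to-noise ratio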
# [2] = small-molecule microarray binders of probe aDKK1, primary screen, biochemical, biotinylated probe, 635/667 nm fluorescence (AID 1099); details: higher = more signal;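 also: score merges 667nm spot fluorescence with signal to noise across triplicate slides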
# [3] = small-molecule microarray binders of probe aCHRDL2, primary screen, biochemical, biotinylated probe, 635/667 nm fluorescence (AID 1100); details: higher = more signal
# [4] = splicing luciferase reporter signal modulators, primary screen, spliceosome inhibition project, cell-based, HEK293, splice +/- reporter (AID 1101); details: luminescence, 24 h, higher = more signal, called active from +8 up or from −8 down;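 also: HEK293 cells carrying a splicing-competent luciferase reporter gene; test concentration not given here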
# [5] = biological target: Fibroblast growth factor 10 (Homo sapiens) (UniProt O15520); assay: FGF10 binders on small-molecule microarrays, primary screen, biochemical, small-molecule microarray, 635 nm fluorescence (AID 1102); details: FGF10 binding, fluorescence 635 nm, higher = more signal
# Chain of Fibroblast growth factor 10 (Homo sapiens) (O15520 whole entry, looked up): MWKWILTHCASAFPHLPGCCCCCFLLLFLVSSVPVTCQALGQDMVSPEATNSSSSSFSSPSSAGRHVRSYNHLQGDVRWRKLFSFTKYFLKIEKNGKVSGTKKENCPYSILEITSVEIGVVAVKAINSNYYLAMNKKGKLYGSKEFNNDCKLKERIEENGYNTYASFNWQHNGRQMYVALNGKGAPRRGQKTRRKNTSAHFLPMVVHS
# [6] = test system: glycogen synthase kinase-3 (GSK3A per assay name; protocol says GSK3B); assay: GSK3 binders on small-molecule microarrays, primary screen, biochemical, small-molecule microarray, 635 nm fluorescence, GSK3A (AID 1103); details: small-molecule microarray binding, fluorescence 635 nm; higher = more signal; also: the record names both GSK3A and GSK3B
# [7] = biological target: Epidermal growth factor receptor (Homo sapiens) (UniProt P00533); assay: EGFR binders on small-molecule microarrays, primary screen, biochemical, small-molecule microarray, 635 nm fluorescence (AID 1104); details: EGFR binding, higher = more signal;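 also: score merges 667 nm emission intensity with spot signal to noise over triplicate slides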
# Chain of Epidermal growth factor receptor (Homo sapiens) (P00533 whole entry, looked up): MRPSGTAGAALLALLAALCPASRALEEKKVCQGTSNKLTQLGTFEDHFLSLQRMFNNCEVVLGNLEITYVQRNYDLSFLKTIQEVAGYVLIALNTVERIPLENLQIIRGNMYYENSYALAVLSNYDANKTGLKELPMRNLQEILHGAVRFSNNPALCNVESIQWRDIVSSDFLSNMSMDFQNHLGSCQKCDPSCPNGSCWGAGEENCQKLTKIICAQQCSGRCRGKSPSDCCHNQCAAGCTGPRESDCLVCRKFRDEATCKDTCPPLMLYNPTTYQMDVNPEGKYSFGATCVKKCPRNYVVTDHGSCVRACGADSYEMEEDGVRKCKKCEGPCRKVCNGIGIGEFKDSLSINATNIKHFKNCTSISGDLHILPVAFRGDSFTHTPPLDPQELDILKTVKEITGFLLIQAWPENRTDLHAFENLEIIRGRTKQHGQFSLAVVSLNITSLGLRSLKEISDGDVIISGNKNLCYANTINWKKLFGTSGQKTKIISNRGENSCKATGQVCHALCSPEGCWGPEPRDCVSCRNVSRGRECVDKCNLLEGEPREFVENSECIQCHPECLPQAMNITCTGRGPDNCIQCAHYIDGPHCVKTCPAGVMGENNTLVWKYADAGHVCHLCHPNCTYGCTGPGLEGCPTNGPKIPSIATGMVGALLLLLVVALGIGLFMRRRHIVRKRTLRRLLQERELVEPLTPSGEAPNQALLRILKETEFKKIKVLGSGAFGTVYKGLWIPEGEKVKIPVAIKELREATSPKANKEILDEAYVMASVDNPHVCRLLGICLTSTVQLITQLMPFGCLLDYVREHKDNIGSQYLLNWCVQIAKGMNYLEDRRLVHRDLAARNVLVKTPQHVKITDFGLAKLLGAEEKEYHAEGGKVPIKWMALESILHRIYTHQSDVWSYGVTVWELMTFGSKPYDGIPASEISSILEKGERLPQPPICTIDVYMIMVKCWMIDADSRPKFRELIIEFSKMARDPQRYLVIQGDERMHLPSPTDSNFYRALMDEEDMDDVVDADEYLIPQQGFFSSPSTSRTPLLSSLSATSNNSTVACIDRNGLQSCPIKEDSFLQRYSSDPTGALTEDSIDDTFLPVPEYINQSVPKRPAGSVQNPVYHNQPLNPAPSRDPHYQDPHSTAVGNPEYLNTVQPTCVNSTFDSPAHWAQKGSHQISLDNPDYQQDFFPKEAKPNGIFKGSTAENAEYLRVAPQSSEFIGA
# [8] = biological target: Follistatin-related protein 3 (Homo sapiens) (UniProt O95633); assay: FSTL3 binders on small-molecule microarrays, primary screen, biochemical, small-molecule microarray, 635 nm fluorescence (AID 1105); details: FSTL3 binding, higher = more signal;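 also: score merges emission near 667 nm and signal to noise per printed spot across three slides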
# Chain of Follistatin-related protein 3 (Homo sapiens) (O95633 whole entry, looked up): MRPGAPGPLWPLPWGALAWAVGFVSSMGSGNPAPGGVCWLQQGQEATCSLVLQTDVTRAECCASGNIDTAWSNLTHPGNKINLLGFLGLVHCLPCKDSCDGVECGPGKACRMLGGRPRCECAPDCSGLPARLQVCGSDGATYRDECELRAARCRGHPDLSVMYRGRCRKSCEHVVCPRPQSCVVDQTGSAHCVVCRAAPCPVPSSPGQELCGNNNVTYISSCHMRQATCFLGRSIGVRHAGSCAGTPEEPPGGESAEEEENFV
# [9] = biological target: Dickkopf-related protein 1 (Homo sapiens) (UniProt O94907); assay: DKK1 binders on small-molecule microarrays, primary screen, biochemical, small-molecule microarray, 635 nm fluorescence scan (AID 1106); details: DKK1 binding, higher = more signal;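 also: score merges emission near 667 nm with signal to noise over three replicate slides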
# Chain of Dickkopf-related protein 1 (Homo sapiens) (O94907 whole entry, looked up): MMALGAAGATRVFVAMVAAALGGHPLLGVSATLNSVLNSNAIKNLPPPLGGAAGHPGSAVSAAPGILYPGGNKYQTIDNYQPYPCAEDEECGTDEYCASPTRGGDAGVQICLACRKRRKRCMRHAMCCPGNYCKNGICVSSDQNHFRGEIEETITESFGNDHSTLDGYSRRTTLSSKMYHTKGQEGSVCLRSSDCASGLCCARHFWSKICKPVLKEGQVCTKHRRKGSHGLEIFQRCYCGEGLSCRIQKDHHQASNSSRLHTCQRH
# [10] = test system: Inhibin beta A chain (activin A); assay: INHBA (activin A) binders on microarrays, primary screen, biochemical, small-molecule microarray, 635 nm fluorescence scan (AID 1107); details: small-molecule microarray binding, higher = more signal;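 also: mouse activin A protein probed at 4.33 µg/mL on printed slides; score merges bound-protein fluorescence near 667 nm with spot signal-to-noise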
# [11] = test system: Human papillomavirus type 1a protein E7 (residues 44-93); assay: HPV1a E7 fragment binders on microarrays, primary screen, biochemical, small-molecule microarray, residues 44-93, 635 nm fluorescence (AID 1108); details: small-molecule microarray binding, fluorescence 635 nm; higher = more signal;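 also: E7 fragment applied at 1 µg/mL in TBST for 1 h at 4 C; score combines spot fluorescence with its signal to noise ratio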
# [12] = modulators of HCV replicon luciferase signal, primary screen, HCV replication inhibitor project, Huh7 cells, luciferase reporter (AID 1109); details: 48 h, higher = more signal;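 also: huh7 hepatoma cells harbouring a luciferase neomycin HCV replicon reporter; luciferase luminescence as measure of HCV replicon replication; test concentration not given here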
# [13] = biological target: Left-right determination factor 2 (Homo sapiens) (UniProt O00292); assay: LEFTY2 binders on small-molecule microarrays, primary screen, biochemical, small-molecule microarray, 635 nm fluorescence scan (AID 1110); details: LEFTY2 binding, higher = more signal
# Chain of Left-right determination factor 2 (Homo sapiens) (O00292 whole entry, looked up): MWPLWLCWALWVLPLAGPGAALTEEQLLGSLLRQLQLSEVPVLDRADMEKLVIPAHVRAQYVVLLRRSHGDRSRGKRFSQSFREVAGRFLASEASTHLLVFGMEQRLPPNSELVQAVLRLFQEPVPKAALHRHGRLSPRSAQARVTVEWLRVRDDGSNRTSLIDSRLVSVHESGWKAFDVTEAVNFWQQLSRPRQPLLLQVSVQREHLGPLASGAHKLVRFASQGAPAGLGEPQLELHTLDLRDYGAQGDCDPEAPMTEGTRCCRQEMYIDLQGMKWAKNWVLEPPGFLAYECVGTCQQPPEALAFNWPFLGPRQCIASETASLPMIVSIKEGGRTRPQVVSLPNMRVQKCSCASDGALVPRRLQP
# [14] = biological target: Calmodulin-1 (Homo sapiens) (UniProt P0DP23); assay: CALM1 binders on microarrays, EGTA buffer, profiling panel, biochemical, small-molecule microarray, Cy5-labelled CALM1 (AID 1111); details: Cy5-CALM1 binding fluorescence, higher = more signal;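 also: labelled calmodulin applied in Tris saline Tween buffer holding calcium plus EGTA and DTT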
# [15] = biological target: Calmodulin-1 (Homo sapiens) (UniProt P0DP23); assay: calcium-bound CALM1 binders on microarrays, profiling panel, artefact control for SMM control-protein annotation, biochemical, small-molecule microarray, Cy5-labelled CALM1, plus calcium (AID 1112); details: Cy5-CALM1 binding fluorescence, higher = more signal;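 also: score merges spot fluorescence with signal to noise from triplicate slides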
# [16] = small-molecule microarray binders of probe aWnt5a, primary screen, biochemical, biotinylated probe, 635/667 nm fluorescence (AID 1113); details: higher = more signal;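 also: score merges 667 nm fluorescence intensity with signal-to-noise per printed feature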
# [17] = small-molecule microarray binders of probe aShh, primary screen, biochemical, biotinylated probe, 635/667 nm fluorescence (AID 1114); details: higher = more signal;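 also: probe is biotin-labelled aShh protein from a stem cell growth factor screen; measures binding of labelled protein to compounds printed on the slide; score merges feature fluorescence at 667 nm with signal-to-noise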
# [18] = small-molecule microarray binders of probe aNog, primary screen, biochemical, biotinylated probe, 635/667 nm fluorescence (AID 1115); details: higher = more signal;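 also: probe is biotinylated aNog protein used at 0.15 µg/mL for 1 h at 4 C; z-score combines 667 nm fluorescence of each spot with its signal to noise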
# [19] = biological target: Torsin-1A-interacting protein 1 (Homo sapiens) (UniProt Q5JTV8); assay: LAP1 binders from COS7 cell lysate, primary screen, small-molecule microarray, 635/667 nm fluorescence (AID 1116); details: COS7-hLAP1 lysate binding, 635 nm fluorescence, higher = more signal
# Chain of Torsin-1A-interacting protein 1 (Homo sapiens) (Q5JTV8 whole entry, looked up): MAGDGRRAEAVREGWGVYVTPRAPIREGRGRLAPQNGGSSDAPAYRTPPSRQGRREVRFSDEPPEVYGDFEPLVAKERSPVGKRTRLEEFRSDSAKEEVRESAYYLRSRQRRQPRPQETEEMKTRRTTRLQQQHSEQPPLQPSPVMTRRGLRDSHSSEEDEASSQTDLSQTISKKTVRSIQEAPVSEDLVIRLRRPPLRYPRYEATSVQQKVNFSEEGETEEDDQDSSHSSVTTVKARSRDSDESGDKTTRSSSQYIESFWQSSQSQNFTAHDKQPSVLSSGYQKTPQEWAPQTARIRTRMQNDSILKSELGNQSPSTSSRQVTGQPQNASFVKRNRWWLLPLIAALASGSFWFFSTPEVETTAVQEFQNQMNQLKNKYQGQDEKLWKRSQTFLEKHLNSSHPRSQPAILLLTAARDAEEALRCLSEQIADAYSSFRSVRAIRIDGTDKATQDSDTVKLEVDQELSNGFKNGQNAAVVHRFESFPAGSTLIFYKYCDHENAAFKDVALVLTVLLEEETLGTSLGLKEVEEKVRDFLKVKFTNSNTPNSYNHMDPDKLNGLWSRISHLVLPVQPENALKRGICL
# [20] = biological target: Alpha-bungarotoxin (Bungarus multicinctus) (UniProt P60615); assay: alpha-bungarotoxin binders on microarray, profiling panel, artefact control for SMM control protein annotation, biochemical, small-molecule microarray, Alexa647 label, 635/667 nm fluorescence (AID 1117); details: alpha-BTX-A647 binding fluorescence, higher = more signal
# Chain of Alpha-bungarotoxin (Bungarus multicinctus) (P60615 whole entry, looked up): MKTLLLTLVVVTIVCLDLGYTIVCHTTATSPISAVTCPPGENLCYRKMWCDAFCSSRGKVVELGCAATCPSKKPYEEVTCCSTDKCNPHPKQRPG
Compound,composite z-score [1],composite z-score [2],composite z-score [3],z-score [4],composite z-score [5],composite z-score [6],composite z-score [7],composite z-score [8],composite z-score [9],composite z-score [10],composite z-score [11],z-score [12],composite z-score [13],composite z-score [14],composite z-score [15],composite z-score [16],composite z-score [17],composite z-score [18],composite z-score [19],composite z-score [20]
COc1ccc(C#Cc2ccc3c(c2)[C@]2(C(=O)N3)[C@H](C(=O)O)[C@H]3C(=O)O[C@H](c4ccccc4)[C@H](c4ccccc4)N3[C@@H]2c2ccc(OCCO)cc2)cc1,1.48,0.192,0.296,-0.825 (inactive),0.929,0.984,0.45,0.486,0.195,-0.159,0.873,-1.92,0.336,2.25,0.87,-0.0617,0.0492,0.141,2,2.28
COc1ccc(C#Cc2ccc3c(c2)[C@]2(C(=O)N3)[C@H](C(N)=O)[C@H]3C(=O)O[C@H](c4ccccc4)[C@H](c4ccccc4)N3[C@@H]2c2ccc(O)cc2)cc1,0.818,0.153,0.411,10.5 (active),0.904,0.491,0.248,0.313,0.0346,-0.116,1.48,-2.51,0.422,0.539,0.686,-0.12,-0.0904,-0.215,1.09,1.05
COCCOC(=O)N1C(=O)[C@@]2(c3cc(C#CCC(C(=O)OC)C(=O)OC)ccc31)[C@H](C(=O)N1CCCCCCC1)[C@H]1C(=O)O[C@H](c3ccccc3)[C@H](c3ccccc3)N1[C@@H]2c1ccc(O)cc1,1.36,1.7,1.41,0.0931 (inactive),1.2,1.3,0.783,1.45,1.07,1.63,1.37,-0.586,0.485,1.1,0.624,0.244,-0.0422,2.33,0.166,1.3
COCCOC(=O)N1C(=O)[C@@]2(c3cc(C#CCCO)ccc31)[C@H](c1ccc(OCCO)cc1)N1[C@H](c3ccccc3)[C@H](c3ccccc3)OC(=O)[C@H]1[C@@H]2C(=O)N1CCc2cc(OC)c(OC)cc2C1,1.29,-0.0877,0.232,0.309 (inactive),1.16,1.31,0.58,0.882,0.582,0.413,1.39,-1.12,0.503,0.759,0.215,-0.124,-0.0904,0.0531,-0.0856,0.642
Cc1ccc(S[C@]2(C(=O)NCC(C)C)CC(=O)N(C3CCCCC3)[C@@H]2c2ccc(CO)cc2I)cc1,0.42,0.0006,0.421,-1.4 (inactive),0.231,0.296,0.21,0.468,-0.147,0.83,1.35,-2.6,0.261,1.73,0.549,0.02,-0.188,-0.471,0.703,0.0462
